Shown are actives, neighbours in structure and some others; about 0.46% of the full set was active somewhere.
PGC1a acetyl inh = inhibitors of PGC1a acetylation signal, primary screen, cell-based, U2OS, AlphaScreen, inhibitor mode; AlphaScreen anti-acetyl-lysine; with virally co-expressed GCN5 acetyltransferase; inhibition, % at 15.6 µM; 350,000 compounds, 0.17% hits;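 active means every replicate shows inhibition of at least 40%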;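 further: 0% = neutral control wells and 100% = positive control wells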
PglD DTNB = C. jejuni PglD acetyltransferase inhibitors, primary screen, biochemical, DTNB colorimetric, single point | UDP-N-acetylbacillosamine N-acetyltransferase PglD (Campylobacter jejuni) | purified PglD enzyme, DTNB colorimetric CoA detection | 360,000 compounds, 0.098% hits | inhibition, % at 12.5 µM; in the data active means inhibition above about 16%, passing the limit was not always enough
CaV13 FRET inh = Disruptors of the CACNA1D IQ motif to Ca2+-dependent inactivation inhibitor domain association, primary screening, Förster resonance energy transfer in intact living …; HEK cells, CFP/YFP FRET ICDI-IQ, plate reader, 10 min; percent FRET-ratio fall versus neutral wells; inhibition, % at 12.3 µM; 340,000 compounds, 0.098% hits; AID 743397;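 active means mean replicate inhibition of at least 30% and at least 1% of replicates passing that level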;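 further: 0% = median of the neutral control wells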
ERp5 block = inhibitors of ERp5-driven insulin aggregation, primary screen, biochemical, turbidity, absorbance 650 nm, single point; 90 min; Protein disulfide-isomerase A6 (Homo sapiens), Q15084; 350,000 compounds, 0.05% hits; inhibition, % at 9.99 µM;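 active means mean replicate inhibition above about 25%, with every replicate also reaching it, limit read from the data, passing the limit was not always enough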
Target sequence (Q15084 whole entry, looked up): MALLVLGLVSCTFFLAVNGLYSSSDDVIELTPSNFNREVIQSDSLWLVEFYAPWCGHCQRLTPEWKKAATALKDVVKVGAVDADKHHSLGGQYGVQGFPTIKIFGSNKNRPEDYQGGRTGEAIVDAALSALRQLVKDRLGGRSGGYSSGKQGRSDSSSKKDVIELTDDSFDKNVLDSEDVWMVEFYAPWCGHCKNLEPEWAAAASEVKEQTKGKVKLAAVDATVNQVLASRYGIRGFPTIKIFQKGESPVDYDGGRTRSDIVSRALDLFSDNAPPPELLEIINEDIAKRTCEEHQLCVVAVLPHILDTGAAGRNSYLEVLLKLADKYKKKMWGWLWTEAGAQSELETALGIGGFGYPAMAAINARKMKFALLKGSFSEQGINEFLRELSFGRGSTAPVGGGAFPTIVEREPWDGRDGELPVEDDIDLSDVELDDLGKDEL
ERAP1 inh = human ERAP1 aminopeptidase inhibitors, primary screen, biochemical, single point, plate reader. AID 652197, 2013. recombinant ERAP1, Leu-AMC fluorescence, 60 min. 340,000 compounds, 0.15% hits. Endoplasmic reticulum aminopeptidase 1 (Homo sapiens), Q9NZ08. inhibition, % at 10.7 µM;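 active means mean replicate inhibition of at least 30%, or all replicates individually reaching that 30% level; inactive means mean below 30% and not every replicate reaching it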;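 further: 0% = neutral control wells and 100% = L-leucinethiol positive control wells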
PDI inh = inhibitors of human PDI, primary screen, biochemical, turbidity, single point, plate reader | Protein disulfide-isomerase (Homo sapiens), P07237 | AID 588391, 2011 | 350,000 compounds, 0.052% hits | inhibition, % at 10 µM | PDI insulin aggregation turbidity, A650, 90 min;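 active means mean inhibition across replicates of 30% or more, whatever share of single replicates reach that level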
* hit, by the source's call; nt = no result given; + = active, no number.

SMILES | PGC1a acetyl inh | PglD DTNB | CaV13 FRET inh | ERp5 block | ERAP1 inh | PDI inh
CC(NC(=O)/C(C#N)=C/c1ccc(OCC(=O)O)cc1)c1ccccc1 (stereo not given) | nt | 1 | -11 | 0 | 35* | -5
C=C1C(=O)C23CCC4C(C)(C(=O)OC)CCCC4(C)C2CCC1(O)C3 (stereo not given) | 76* | nt | -7 | -3 | -2 | 15
Cn1cnc(S(=O)(=O)Nc2ccc(C(F)(F)F)cc2)c1 | 26 | 2 | nt | nt | nt | 12
C[C@@H]1CN([C@H](C)CO)C(=O)c2cc(C3=CCCC3)cnc2O[C@H]1CN(C)C(=O)Nc1cccc(F)c1 | -5 | 0 | nt | -2 | 2 | nt
O=C(O)c1[nH]c2ccccc2c1C(c1cc(Br)ccc1O)c1c(C(=O)O)[nH]c2ccccc12 | -9 | 3 | 144* | 3 | 5 | 9
Cc1ccc(S(=O)(=O)N(C)C[C@H]2OCCCC[C@@H](C)Oc3ccc(NC(=O)NC4CCCCC4)cc3C(=O)N([C@H](C)CO)C[C@H]2C)cc1 | -5 | 7 | nt | -2 | 5 | nt
CC1=CCC2C(=O)N(c3cccc(C(=O)NCc4ccccc4)c3)C(=O)C2C1 (stereo not given) | 63* | 0 | -3 | 0 | 0 | 2
OC[C@H]1[C@@H](c2ccc(C#CC3CCCC3)cc2)[C@@H]2CN(CCC(F)(F)F)CCCCN12 | -60 | 1 | nt | 3 | 0 | nt
Nc1c2ccccc2nc2ccccc12 | 12 | 0 | 40* | 2 | 61* | -3
Cc1cc(C)c(NC(=O)c2ccc(S(=O)(=O)N(C)C)cc2)c(C)n1 | 50* | 8 | -8 | -5 | 1 | 8
CC(C)[C@H](NC(=O)[C@H](CCCN=C(N)N)NC(=O)NC(Cc1ccccc1)C(=O)O)C(=O)NC(C=O)CCCN=C(N)N (stereo not given in full) | 3 | 1 | -6 | 1 | 35* | 2
O=C(Cc1csc(-c2ccccc2)n1)NCc1ccccc1F | nt | nt | 38* | -2 | -1 | nt
CCOc1ccccc1-n1nnnc1SCC(=O)NC(=O)NCc1ccco1 | -8 | -2 | -3 | nt | nt | -1
C[C@@H]1CN([C@H](C)CO)C(=O)c2ccccc2-c2ccccc2CO[C@H]1CN(C)C(=O)Nc1cccc(F)c1 | 3 | 1 | nt | 4 | 4 | nt
CNC(=O)CSc1nc2nn(-c3ccccc3)c(=O)c-2c2n1CCCCC2 | -27 | -1 | -8 | 6 | 1 | -1
CC(=O)OC[C@H]1O[C@@H](Oc2cc(O)cc3oc(-c4ccc(O)cc4)cc(=O)c23)[C@H](O[C@@H]2O[C@@H](C)[C@H](O)[C@@H](O)[C@H]2O)[C@@H](O)[C@@H]1O | nt | 6 | -7 | 2 | 0 | 39*
CCc1nc(SCC(=O)c2ccccc2)c2ccccc2n1 | -8 | -4 | 39* | 3 | 2 | -8
CS(=O)(=O)Nc1ccc2c(c1)[C@@H]1C[C@@H](CC(=O)NCc3ccncc3)O[C@@H](CO)[C@@H]1O2 | 1 | 2 | nt | -3 | 1 | nt
Cc1noc(C)c1S(=O)(=O)Nc1cccc2c1O[C@H](CN(C)C(=O)Nc1ccc(C(F)(F)F)cc1)[C@H](C)CN([C@@H](C)CO)C2=O | -3 | -4 | nt | 63* | 2 | nt
C=C1C(=O)[C@]23C[C@H]1CC[C@H]2[C@]1(C)[C@@H](OC(C)=O)CC[C@@](C)(C(=O)OC)[C@H]1C[C@@H]3OC(C)=O | 94* | 7 | -6 | 4 | 4 | nt
C[C@H]1CN([C@@H](C)CO)C(=O)Cc2cc(NC(=O)CCC(F)(F)F)ccc2O[C@@H]1CN(C)C(=O)Nc1ccc(C(F)(F)F)cc1 | -5 | -1 | nt | nt | nt | nt
CCCCNc1cc(=O)oc2ccccc12 | nt | nt | -5 | nt | nt | 4
O=S(=O)(Nc1cccc(-c2cn3c(n2)SCC3)c1)c1ccc(F)cc1F | nt | 3 | -6 | 5 | 24 | -5
O=C(C[C@H]1C=C[C@@H](NC(=O)CC2CC2)[C@H](CO)O1)NCc1ccc(Cl)cc1 | 2 | 8 | nt | 5 | 1 | nt
CCOc1cccc(N)c1 | 13 | 4 | nt | nt | nt | nt
SMILES | PGC1a acetyl inh | PglD DTNB | CaV13 FRET inh | ERp5 block | ERAP1 inh | PDI inh
Cc1cnc(NC(=O)c2nn(C)cc2[N+](=O)[O-])s1 | -131 | nt | -4 | 6 | -9 | 8
Cn1cc([N+](=O)[O-])c(C(=O)Nc2nc(-c3ccc(Cl)cc3)cs2)n1 | 63* | -6 | nt | nt | nt | 0
O=S(=O)(c1ccccc1)N1CC2(C1)[C@@H](c1ccccc1)[C@@H](CO)N2CC1CCOCC1 | -12 | nt | nt | 10 | -13 | nt
CC(=O)OC1C2CCC1C([N+]1(C)CCCCC1)CC2 (stereo not given) | 5 | nt | 6 | 5 | 35* | 0
Oc1ccc(N2CCN(Cc3cc4c(cc3Br)OCCO4)CC2)cc1 | nt | 0 | -3 | 0 | -5 | 76*
COc1ccc2c3c([nH]c2c1)[C@H](CO)N(C(=O)NC(C)C)CC31CN(C(=O)C2CCCC2)C1 | nt | nt | nt | 67* | 1 | nt
C[C@@H]1CN([C@H](C)CO)C(=O)Cc2cc(NC(=O)Nc3cccc4ccccc34)ccc2O[C@H]1CN(C)C(=O)Nc1cccc2ccccc12 | 3 | -1 | nt | 15 | -2 | nt
O=C(Cc1ccccn1)N1CC(=O)N2[C@@H](CO)[C@H](c3ccc(C#CC4CCCC4)cc3)[C@@H]2C1 | nt | nt | nt | 4 | 32* | nt
CC(=O)N1CCN(c2ccc(NCc3ccc4c(c3)OCO4)cc2)CC1 | 4 | 6 | -5 | nt | nt | 5
CN1C2=NCCN2C(=O)c2cc(Cl)ccc21 | nt | nt | -5 | 2 | 111* | 18
O=c1[nH]c2ccccc2c(O)c1O | -5 | 32* | nt | -1 | nt | nt
CC1CCN(S(=O)(=O)c2ccc([N+](=O)[O-])cc2)CC1 | nt | -2 | -1 | 1 | -4 | -13
O=C(CCC1CCN(Cc2ccccc2Cl)CC1)NC1CC1 | 95* | 11 | -20 | 1 | 0 | -2
COc1ccc2c3c([nH]c2c1)[C@H](CO)N(C(=O)c1ccc(F)cc1)CC31CN(C(=O)Nc2cccc(F)c2)C1 | nt | nt | nt | -1 | 2 | nt
CCSc1nnc([C@H](Cc2c[nH]c3ccccc23)NC(=O)OC(C)(C)C)o1 | -8 | 0 | -5 | nt | nt | 49*
COc1cccc(-c2ccc([C@@H]3[C@H](CO)N4CCCCN(C(=O)NC(C)C)C[C@@H]34)cc2)c1 | -9 | -8 | nt | 2 | nt | nt
C[C@@H]1CN([C@@H](C)CO)C(=O)c2cccc(NS(C)(=O)=O)c2O[C@H]1CN(C)S(=O)(=O)c1ccc(Cl)cc1 | 0 | 2 | nt | -8 | 0 | nt
Cc1ccc(-c2ccc3c(c2)O[C@@H](CN(C)C(=O)C2CC2)[C@H](C)CN([C@@H](C)CO)S3(=O)=O)cc1 | -9 | 6 | nt | 4 | 4 | nt
COc1ccc(/C=C2\CN(Cc3ccccc3)C/C(=C\c3ccc(OC)c(O)c3)C2=O)cc1O | nt | -5 | -4 | 0 | 1 | 54*

Assay outcomes as filed in PubChem BioAssay.
